According to PubChem BioAssay (Tox21):
Inconclusive results are not listed. A number with no mark means an inactive call. Calls follow the shape of the dose curve; as a rule, active = well fitted curve in the direction sought with a large enough effect in the repeat runs; inconclusive = weak or mixed curves; inactive = no such curve, though single readings can be large; an effect the other way counts as inactive or inconclusive.
% is scaled to controls: 0 for no effect and ±100 for the full control effect.

Test: qHTS assay to identify small molecule antagonists of the TGF-beta/Smad signaling pathway - cell viability counter screen (AID 1346824); also: nearly all actives have a fitted effect of over 50% in size
Settings: SBE-bla HEK293T viability, CellTiter-Glo luminescence; series mostly up to 76.8 µM; viability change, negative = cytotoxic: at the top concentration
Procedure, shortened: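 Cytotoxicity counter-screen run in the same wells as the beta-lactamase Smad reporter read: CellTiter-Glo luminescence after 30 min at room temperature. HEK 293T SBE-bla cells had 5 hr compound exposure at 37 C with TGF-beta1 (0.25 ng/mL stock).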
For `CCCc1nn(C)c2c(=O)[nH]c(-c3cc(S(=O)(=O)N4CCN(C)CC4)ccc3OCC)nc12`, the “viability change, negative = cytotoxic” value was 5.02% [at 35.3 µM]. With `CCOC(=O)COc1cc(-n2ncc(C(F)(F)F)c(C)c2=O)c(F)cc1Cl` the “viability change, negative = cytotoxic” value was -1.86%. With `CN(C)C(=O)Oc1ccc[n+](C)c1` the “viability change, negative = cytotoxic” value was -1.44% [at 35.3 µM]. With `CCC(=O)OCc1ccccc1` the “viability change, negative = cytotoxic” value was 1.29%. In the case of `CCN1C=CN(C)C1C` (stereo unspecified), the “viability change, negative = cytotoxic” value was 4.43%. For `C1CCC2(CCCCO2)OC1`, the “viability change, negative = cytotoxic” value was 2.53%. In the case of `CCC(C(=O)NC(=O)NC(C)=O)c1ccccc1` (stereo unspecified), the “viability change, negative = cytotoxic” value was 0.277% [at 35.3 µM]. With `CC(=O)N[C@H]1[C@H]([C@H](O)[C@H](O)CO)OC(C(=O)O)=C[C@@H]1N=C(N)N` the “viability change, negative = cytotoxic” value was -6.93% [at 35.3 µM]. In the case of `Cc1c(N)c(=O)n(-c2ccccc2)n1C`, the “viability change, negative = cytotoxic” value was 0.92% [at 35.3 µM]. With `CN(C)CCN(C)CCN(C)C` the “viability change, negative = cytotoxic” value was -6.85%. In the case of `CCCO[Si](OCCC)(OCCC)OCCC`, the “viability change, negative = cytotoxic” value was -2.5%. With `CN1CCC(=C2c3ccccc3CCc3cccnc32)CC1` the “viability change, negative = cytotoxic” value was -4.88% [at 35.3 µM]. In the case of `CCO[Si](OCC)(OCC)c1ccccc1`, the “viability change, negative = cytotoxic” value was 3.86%. For `COc1ccccc1OCC1CNC(=O)O1` (stereo unspecified), the “viability change, negative = cytotoxic” value was 14.7% [at 35.3 µM]. For `C[C@@H]1CCC[C@H](C)N1`, the “viability change, negative = cytotoxic” value was 1.06% [at 35.3 µM]. Work on `CN1CCN(c2cc3c(nn2)Oc2ccccc2N3C)CC1` yielded a viability change, negative = cytotoxic of 1.43% [at 15.8 µM]. With `Cc1coc2ccccc2c1=O` the “viability change, negative = cytotoxic” value was 4.07% [at 35.3 µM]. With `CCCCCCCCCCCCSC` the “viability change, negative = cytotoxic” value was -13.2%. In the case of `C=CC(C)(CCC=C(C)C)OC(=O)CC` (stereo unspecified), the “viability change, negative = cytotoxic” value was -2.55%. For `CN1[C@@H]2CC[C@H]1CC(OC(=O)C(O)c1ccccc1)C2` (stereo partly specified), the “viability change, negative = cytotoxic” value was 0.153% [at 35.3 µM]. With `COc1ccnc(CS(=O)c2nc3cc(OC(F)F)ccc3[nH]2)c1OC` (stereo unspecified) the “viability change, negative = cytotoxic” value was -2.18%. For `CC(C)C[C@@H](N)C(=O)O`, the viability change, negative = cytotoxic was -3.28% [at 15.8 µM]. With `CCOC(=O)C(=O)CCCCCCl` the “viability change, negative = cytotoxic” value was 15.2% [at 35.3 µM]. For `CO[C@@]1(NC(=O)C(C(=O)O)c2ccc(O)cc2)C(=O)N2C(C(=O)O)=C(CSc3nnnn3C)CO[C@@H]21` (stereo partly specified), the “viability change, negative = cytotoxic” value was 1.04% [at 35.3 µM]. With `c1ccc2sc(SN3CCOCC3)nc2c1` the “viability change, negative = cytotoxic” value was -3.43% [at 35.3 µM]. In the case of `Cc1cccc(C)c1NC(=O)CC12CCCN1CCC2`, the “viability change, negative = cytotoxic” value was 1.13% [at 35.3 µM]. For `CCCCCC(=O)OCCc1ccccc1`, the “viability change, negative = cytotoxic” value was -2.49%. For `C[N+]1(C)[C@@H]2CC(OC(=O)[C@H](CO)c3ccccc3)C[C@H]1[C@@H]1O[C@@H]12` (stereo partly specified), the “viability change, negative = cytotoxic” value was 0.0423% [at 35.3 µM]. With `CCC(C)(CCCC(C)C)OC(C)=O` (stereo unspecified) the “viability change, negative = cytotoxic” value was 19%. With `NC(=O)N[C@@H](CCC(=O)O)C(=O)O` the “viability change, negative = cytotoxic” value was 1.66% [at 35.3 µM]. For `C=CCCC(=O)O`, the “viability change, negative = cytotoxic” value was 1.92%. With `C=CCCCCCCCCC(=O)OCC` the “viability change, negative = cytotoxic” value was 4.07%. For `CO[Si](C)(OC)c1ccccc1`, the “viability change, negative = cytotoxic” value was -0.413%. With `CCC(C)(CN(C)C)OC(=O)c1ccccc1` (stereo unspecified) the “viability change, negative = cytotoxic” value was -1.75% [at 35.3 µM]. For `C=CC(=O)OCCCl`, the “viability change, negative = cytotoxic” value was -4.9%. With `CC(C)(C#N)Nc1nc(Cl)nc(NC2CC2)n1` the “viability change, negative = cytotoxic” value was -7.32%.

Test: qHTS assay to identify small molecule agonists of the TGF-beta/Smad signaling pathway - cell viability counter screen (AID 1346829); also: top concentration of the series differs between compounds; nearly all actives have a fitted effect of over 45% in size
Settings: SBE-bla HEK293T viability, CellTiter-Glo luminescence, 5 h; series mostly up to 76.8 µM; activity change, negative = cytotoxicity: at the top concentration
Procedure, shortened: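 After overnight seating at 37 C and 5% CO2, reporter cells got compounds for 5 hr and FRET substrate for 2 hr; cell viability then came from CellTiter-Glo luminescence.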
In the case of `CCOC(=O)COc1cc(-n2ncc(C(F)(F)F)c(C)c2=O)c(F)cc1Cl`, the “activity change, negative = cytotoxicity” value was 2.92%. With `CN(C)C(=O)Oc1ccc[n+](C)c1` the “activity change, negative = cytotoxicity” value was 0.511% [at 35.3 µM]. For `CCCO[Si](OCCC)(OCCC)OCCC`, the “activity change, negative = cytotoxicity” value was -5.18%. For `CCO[Si](OCC)(OCC)c1ccccc1`, the “activity change, negative = cytotoxicity” value was -4.57%. With `C[C@@H]1CCC[C@H](C)N1` the “activity change, negative = cytotoxicity” value was -6.46% [at 35.3 µM].
